Compounds without any hit were thinned out: in the full panel of roughly 83,000, 20% have a hit.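 How to read the values: 0–100, growth inhibition (40 = 60% inhibited); 0, no net growth; -100 to 0, cell death (-40 = 40% of starting cells died; -100 = all dead).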 Unmarked numbers belong to inactive results. Calls of active or inactive are those of the source. Rule for the calls: active = growth percent below 10; inactive = the rest.
system: HL-60(TB) leukemia; test: NCI-60 one-dose screen, 48 h (100 = growth as untreated, 0 = no growth, -100 = all killed); details: 10 µM unless noted

SMILES	growth
Cc1ccc2c(c1)C(C)Cc1c(Cl)ncnc1N2C (stereo unspecified)	17.3%
COc1ccccc1CNCCCN1C(=O)c2ccc3c4c(ccc(c24)C1=O)C(=O)N(CCCNCCCCNCCCN)C3=O	-54.4% (active)
CCOC(=O)c1c(C)nc2c(c1N)CC(=O)N2Cc1ccc(OC)cc1	110%
C=C(C)[C@@H]1CC[C@]2(C(=O)OC)CC[C@]3(C)[C@H](CC[C@@H]4[C@@](C)(CCc5nn[nH]n5)[C@H](C(=C)C)CC[C@]43C)[C@@H]12	-11% [100 µM] (active)
O=Nc1ccc(O)cc1	77%
COc1cc2c(cc1OCCCCCN1CCN(c3ncnc4ccccc34)CC1)N=CC1CCCN1C2=O (stereo unspecified)	-25.8% (active)
CCC(C)N(CCNc1cc(OC)cc2cccnc12)CCC(C)C (stereo unspecified)	81%
Cc1ccc(S(=O)(=O)Nc2ccccc2)cc1N	96%
Brc1cccc(-n2ncc3c(Nc4ccc(-c5nnc(-c6ccccc6)o5)cc4)ncnc32)c1	122%
NC(=N\N=C/c1cccc([N+](=O)[O-])c1)/C(N)=N\N=C/c1cccc([N+](=O)[O-])c1	104%
COc1ccc(C2=C(CN)C(O)NC(=NCC(=O)c3ccc4ccccc4c3)N2)cc1 (stereo unspecified)	97.9%
O=C1C=C(OCC=C(C(F)(F)F)C(F)(F)F)c2ccccc2C1=O	-30% (active)
COc1cc(OCc2cccc(-c3ccc4c(c3)OCCO4)c2C)cc(OC)c1C=O	64%
CCOC(=O)c1[nH]c(C)c(C(=O)O)c1C	91.6%
Cc1nc(NC(=S)Nc2ccc(F)cc2)sc1C(=O)NNC(=S)Nc1ccc(F)cc1	48.3%
COCCCN=C(N)c1ccc(NC(=O)c2ccc(C(=O)Nc3ccc(C(N)=NCCCOC)cc3)cc2)cc1	71.3%
Nc1ncc(-c2ccc(C(F)(F)F)cc2)c(NC2CCCCCC2)n1	16.8%
COc1ccc(C2=CC(c3cc(OC)c(OC)c(OC)c3)n3ncnc3N2)cc1 (stereo unspecified)	-29.9% (active)

SMILES	growth
C[C@@H]1CC[C@@]2(OC1)O[C@H]1C[C@H]3[C@@H]4CC=C5C[C@@H](O[C@@H]6O[C@H](CO)[C@@H](O[C@@H]7O[C@@H](CO)[C@H](O)[C@H]7O)[C@H](O)[C@H]6O[C@@H]6O[C@@H](C)[C@H](O)[C@@H](O)[C@H]6O)CC[C@]5(C)[C@H]4CC[C@]3(C)[C@H]1[C@@H]2C	-84.1% (active)
CCN(CC)CCNc1nc2ccccc2c2c(=O)c3cc(Cl)ccc3sc12	78.1%
COc1ccc(-c2cc(-c3ccc(OC)c(OC)c3)nc(SCCCC(=O)NO)n2)cc1	-34.9% (active)
COc1cc(-c2nc(-c3nnc(-c4ccccc4Cl)o3)c3ccccn23)cc(OC)c1OC	67.1%
C/C(=C(\c1ccc(OCCCN(C)C)cc1)c1ccc(OC(=O)Cc2ccccc2)cc1)c1ccc(Cl)cc1	78%
Cc1cccc(-n2c(C)nc3ccc(NC(=O)NCCCl)cc3c2=O)c1	113%
CCOC(=O)C/C(=N\Nc1cc(=O)[nH]c2ccc(OC)cc12)C(=O)OCC	94%
CCOC(=O)C1=C(COCCN)NC(C)=C(C(=O)OC)C1c1ccccc1Cl (stereo unspecified)	95.5%
CN(C)CC1C(=O)O[C@H]2[C@H]1CC/C(COC(=O)c1cc3ccccc3[nH]1)=C\CC[C@@]1(C)O[C@@H]21 (stereo partly specified)	-36% (active)
COc1ccc(Cl)cc1NC(N)=S	101%
N/C(=N\C(N)=N\c1nc2ccccc2s1)c1ccnc(Cl)c1	1.2% (active)
CCOC(=O)c1[nH]c2cc(Cl)ccc2c1[C@@H](C(=O)NC(C)(C)C)N(CC)C(=O)CCCCC#Cc1cccc2c1CN(C1CCC(=O)NC1=O)C2=O (stereo partly specified)	-7.29% (active)
C/C(=C(\c1ccc(OCCN2CCCCCC2)cc1)c1ccc(OC(=O)Cc2ccccc2)cc1)c1ccc(Cl)cc1	-60% (active)
N#Cc1c[nH]n2ccnc12	123%
CC1(C)CCc2cc(-c3ccn(S(=O)(=O)c4ccc(Cl)cc4)n3)ccc2O1	71.9%
COc1ccc(-c2nc(SCCC(C)C)nc(N/N=C\c3cccc([N+](=O)[O-])c3)c2C#N)cc1	97%
Cn1ncc(Cl)c1-c1cc(C(=O)N[C@H](CN)Cc2cccc(F)c2)sc1Cl	12.2%
COc1ccc(Cn2cc3c(c2-c2ccc(O)cc2)CCc2cnoc2-3)cc1	4.87% (active)

— PubChem BioAssay (NCI)
